An excerpt weighted towards active compounds, which were near 0.83% of everything screened.
NR2F2 inh – NR2F2 (human) inhibition, primary screen; AID 686940; HEK293T NGFI-A luciferase reporter, luminescence; 370,000 compounds, 0.7% hits; P24468; inhibition, % at 8.6 µM;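 active = inhibition above a per-plate cutoff, mean inhibition of test wells between control levels plus 3 SD, cut at about 38% in these data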;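 also: cells cotransfected with COUP-TFII expression vector driving the NGFI-A reporter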
LRH-1 inv ag – suppresses constitutive activity of human LRH-1; AID 602396; inhibition, % at 3.6 µM; 360,000 compounds, 0.13% hits; O00482; HEK293T StAR-luciferase reporter, LRH-1 transfected, 24 h;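 active = inhibition above the mean inhibition of all tested compounds plus 3 SD, cut at about 73% in these data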
NCOA1 inh – inhibitors of human steroid receptor coactivator 1 (SRC1); HEK293 GAL4-SRC1 luciferase reporter, luminescence; inhibition, % at 3.6 µM; 360,000 compounds, 0.12% hits; AID 588354;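 active = inhibition above the campaign mean plus 3 SD, with each screening campaign given its own cutoff, cut at about 60% in these data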
NCOA3 inh – inhibits human SRC3 coactivator | Q9Y6Q9 | HEK293 GAL4-SRC3 luciferase reporter, luminescence | inhibition, % at 3.6 µM | 360,000 compounds, 0.17% hits;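 active = inhibition above a per-campaign cutoff, the mean of all compounds plus 3 SD, cut at about 60% in these data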;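 also: higher means less SRC3-driven luciferase light from the GAL4 reporter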
NCOA2 inhibitor – human SRC2 (NCOA2) inhibition | Q15596 | HEK293 GAL4-SRC2 luciferase reporter, luminescence | inhibition, % at 9 µM | 370,000 compounds, 0.17% hits | AID 651957;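 active = inhibition above the mean inhibition of all tested compounds plus 3 SD, set per campaign, cut at about 52% in these data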
Gal4-VP16 ctr – counter-screen for COUP-TFII antagonists: inhibitors of VP16 | shares compounds with NR2F2 inh | HEK293 Gal4-VP16 luciferase reporter, luminescence | inhibition, % at 8.5 µM | 2,500 compounds, 25% hits | AID 687007; in the data active = inhibition above about 13%
COUP-TFII conf – confirmation of human COUP-TFII (NR2F2) inhibitors. AID 687008. HEK293 NGFI-A luciferase reporter, luminescence. 2,500 compounds, 45% hits. shares compounds with NR2F2 inh. inhibition, % at 8.5 µM;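 active = mean inhibition over three repeats above a set limit taken from the earlier primary screen, cut at about 38% in these data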
A number is an active result.

How did CCC(NC(=O)OCc1ccccc1)P(=O)(Oc1ccccc1)Oc1ccccc1 (configuration not stated) do in these assays?
NR2F2 inh: inactive; NCOA2 inhibitor: inactive

How did CCC1(OC(=O)CN)C(=O)OCc2c1cc1n(c2=O)Cc2cc3ccccc3nc2-1 (configuration not stated) do in these assays?
LRH-1 inv ag: 87; NCOA1 inh: inactive; NCOA3 inh: 69

What do the screens show for `N#CC1c2ccccc2-n2nncc2CN1C(=O)c1ccc([N+](=O)[O-])o1` (configuration not stated)?
NR2F2 inh: inactive; NCOA2 inhibitor: inactive

Results for C[C@]12CC[C@H](O)C[C@H]1CC[C@@H]1[C@@H]2C[C@@H](O)[C@]2(C)[C@@H](C3=CC(=O)OC3)CC[C@]12O ?
NR2F2 inh: 81; LRH-1 inv ag: 103; NCOA1 inh: inactive; NCOA3 inh: 75; NCOA2 inhibitor: inactive; Gal4-VP16 ctr: 29; COUP-TFII conf: 58

What do the screens show for `NC(=O)c1cn(C2OC(CO)C(O)C2O)c2ncnc(N)c12` (configuration not stated)?
NR2F2 inh: 72; LRH-1 inv ag: 98; NCOA1 inh: 91; NCOA3 inh: 89; NCOA2 inhibitor: 62; Gal4-VP16 ctr: 56; COUP-TFII conf: 86

How did c1ccc2c(c1)[IH]c1ccccc1-2 do in these assays?
NR2F2 inh: 59; LRH-1 inv ag: inactive; NCOA1 inh: inactive; NCOA3 inh: inactive; NCOA2 inhibitor: inactive

How did CCN1/C(=C\C=C\C2=[N+](CC)c3ccccc3C2(C)C)C(C)(C)c2ccccc21 do in these assays?
LRH-1 inv ag: 91; NCOA1 inh: 75; NCOA3 inh: 81

How did CC1=CC2OC3CC4OC(=O)C=CC=CC(=O)OCCC(C)C(O)C(=O)OCC2(CC1)C4(C)C31CO1 (configuration not stated) do in these assays?
NR2F2 inh: 90; LRH-1 inv ag: 99; NCOA1 inh: 95; NCOA3 inh: 94; NCOA2 inhibitor: 71; Gal4-VP16 ctr: 17; COUP-TFII conf: 87

How did CC1=CC2OC3CC4OC(=O)C=CC=CC(=O)OCCC(C)C(O)C(=O)OCC2(CC1O)C4(C)C31CO1 (configuration not stated) do in these assays?
LRH-1 inv ag: 97; NCOA1 inh: 94; NCOA3 inh: 93

Results for CCCc1nc2ccc(Br)cc2c(=O)n1-c1ccc([N+](=O)[O-])c(C(F)(F)F)c1 ?
NR2F2 inh: inactive; LRH-1 inv ag: inactive; NCOA1 inh: inactive; NCOA3 inh: 64; NCOA2 inhibitor: inactive

Results for CC1OC(OC2CC(O)C3(CO)C4C(O)CC5(C)C(C6=CC(=O)OC6)CCC5(O)C4CCC3(O)C2)C(O)C(O)C1O (configuration not stated) ?
NR2F2 inh: 84; LRH-1 inv ag: 103; NCOA1 inh: 90; NCOA3 inh: 92; NCOA2 inhibitor: 73; Gal4-VP16 ctr: 53; COUP-TFII conf: 80

Results for C[n+]1c(-c2ccccc2)sc2ccccc21 ?
NR2F2 inh: inactive; LRH-1 inv ag: inactive; NCOA1 inh: inactive; NCOA3 inh: inactive; NCOA2 inhibitor: inactive

Results for CC(C)[C@H]1C(=O)O[C@H](C(C)C)C(=O)N(C)[C@@H](C(C)C)C(=O)O[C@H](C(C)C)C(=O)N(C)[C@@H](C(C)C)C(=O)O[C@H](C(C)C)C(=O)N1C ?
LRH-1 inv ag: inactive; NCOA1 inh: inactive; NCOA3 inh: 70
